This is an account of results in PubChem BioAssay (EPA / NIEHS).

Where “and” joins values, the source holds several entries; their conditions need not be identical. Identical values can stand only once. Calls of active or inactive are those of the source. How the source made its calls: active means hit-call score of the fitted dose curve at least 0.9, where 1 is the maximum; inactive means score below 0.9.

Read-out in assay [1]: Interleukin-1 alpha (IL1a), IL1A (gene 3552)
As to the kind of experiment: BSK_KF3CT_IL1a: BioMAP Diversity Plus: KF3CT Assay for Interleukin-1 alpha (IL1a) Biomarker Activity (AID 2283070). The following applies: primary human keratinocytes with fibroblasts; actives raise or lower the signal. In outline: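 Human keratinocyte plus foreskin fibroblast primary co-culture, sampled 24 h after chemical dosing. IL-1a measured by ELISA; responses fitted bidirectionally against DMSO baseline (negative control), so gain or loss of signal both count.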

Read-out in assay [2]: TIMP metallopeptidase inhibitor 2 (TIMP2), TIMP2 (gene 7077)
Nature of the assay: BSK_KF3CT_TIMP2: BioMAP Diversity Plus: KF3CT Assay for TIMP metallopeptidase inhibitor 2 (TIMP2) Biomarker Activity (AID 2283071). The following applies: primary human keratinocytes with fibroblasts; actives raise or lower the signal. Put shortly: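 Cells: human keratinocytes co-cultured with foreskin fibroblasts. Treat with chemical, 24 h. Measure TIMP-2 by ELISA; fit curves bidirectionally vs DMSO baseline.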

Read-out in assay [3]: C-C motif chemokine 2 (Homo sapiens) (UniProt P13500)
Nature of the assay: BSK_KF3CT_MCP1: BioMAP Diversity Plus: KF3CT Assay for Monocyte Chemoattractant Protein 1 (MCP1/CCL2) Biomarker Activity (AID 2283073). The following applies: primary human keratinocytes with fibroblasts; actives raise or lower the signal. In outline:
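ELISA read-out of MCP-1, 24 h post-dose, in primary human skin keratinocytes co-cultured with fibroblasts. Parallel SRB staining monitors cytotoxicity; changes fitted both directions relative to DMSO.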

Read-out in assay [4]: Matrix Metallopeptidase 9 (MMP9), MMP9 (gene 4318)
As to the kind of experiment: BSK_KF3CT_MMP9: BioMAP Diversity Plus: KF3CT Assay for Matrix Metallopeptidase 9 (MMP9) Biomarker Activity (AID 2283074).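 On AC50: MMP9 protein level quantified by ELISA in the co-culture.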 The following applies: primary human keratinocytes with fibroblasts; actives raise or lower the signal. In outline:
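Keratinocyte plus foreskin fibroblast human primary skin co-culture was dosed with chemical and MMP-9 was quantified by ELISA 24 h later. Bidirectional curve fitting used DMSO as negative control and activity baseline.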

Read-out in assay [5]: CD40, CD40 (gene 958)
Nature of the assay: BSK_LPS_CD40: BioMAP Diversity Plus: LPS Assay for CD40 Biomarker Activity (AID 2283076). Conditions: primary human HUVEC with PBMC; actives raise or lower the signal. In outline: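 In the LPS system of human endothelial cells with peripheral blood mononuclear cells, CD40 levels were read by ELISA 24 h post-treatment. Signal changes in either direction were fitted against the DMSO baseline, with parallel SRB protein staining.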

Read-out in assay [6]: Interleukin-8 (IL8), CXCL8 (gene 3576)
Nature of the assay: BSK_LPS_IL8: BioMAP Diversity Plus: LPS Assay for Interleukin-8 (IL8) Biomarker Activity (AID 2283078). Conditions: primary human HUVEC with PBMC; actives raise or lower the signal. In outline: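 ELISA read-out of IL-8 after 24 h chemical treatment of LPS-activated endothelial/PBMC human primary co-cultures. Changes either up or down relative to DMSO; overt cytotoxicity checked by sulforhodamine B staining in parallel wells.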

A short description of assay [7]: BSK_LPS_SRB: Viability Assessment in the BioMAP Diversity Plus: LPS Assay (AID 2283079).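 Further: total protein by sulforhodamine B absorbance as a cytotoxicity measure; measured one day after compound addition.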 Conditions: primary human HUVEC with PBMC. Put shortly:
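SRB viability endpoint: cells fixed with 10% TCA, stained with 0.1% SRB, read at 560 nm, 24 h post-dose. HUVEC/PBMC co-culture; signal change in either direction scored relative to DMSO.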

A short description of assay [8]: BSK_LPS_PGE2: BioMAP Diversity Plus: LPS Assay for Prostaglandin E2 (PGE2) Biomarker Activity (AID 2283082).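 On AC50: secreted prostaglandin E2 measured by ELISA in LPS-stimulated co-culture.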 Conditions: primary human HUVEC with PBMC; actives raise or lower the signal. In outline:
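LPS-activated HUVEC/PBMC co-culture; cmpd dosed, 24 h; PGE2 by ELISA; bidirectional fit vs DMSO; SRB (0.1%, TCA-fixed, 560 nm) in parallel plates for overt cytotox.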

Read-out in assay [9]: Macrophage colony-stimulating factor (MCSF), CSF1 (gene 1435)
As to the kind of experiment: BSK_LPS_MCSF: BioMAP Diversity Plus: LPS Assay for Macrophage colony-stimulating factor (MCSF) Biomarker Activity (AID 2283083). The following applies: primary human HUVEC with PBMC; actives raise or lower the signal. Put shortly:
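Bidirectional fitting against DMSO was applied to M-CSF levels read by ELISA at 24 h post-dose. The system pairs human umbilical vein endothelium with peripheral blood mononuclear cells; parallel SRB staining tracked cytotoxicity.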

Read-out in assay [10]: Tissue Factor, F3 (gene 2152)
Nature of the assay: BSK_LPS_TissueFactor: BioMAP Diversity Plus: LPS Assay for Tissue Factor Biomarker Activity (AID 2283084). The following applies: primary human HUVEC with PBMC; actives raise or lower the signal. Put shortly:
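Compound was added to an endothelial cell/PBMC co-culture, and after 24 h tissue factor (CD142) was read by ELISA. Gain or loss of signal was fitted against a DMSO baseline, and parallel SRB staining (560 nm) tracked overt cytotoxicity.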

Read-out in assay [11]: Tumor necrosis factor (Homo sapiens) (UniProt P01375)
Nature of the assay: BSK_LPS_TNFa: BioMAP Diversity Plus: LPS Assay for Tumour Necrosis Factor alpha (TNFa) Biomarker Activity (AID 2283085).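 On AC50: TNFa protein level quantified by ELISA in the co-culture.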 The following applies: primary human HUVEC with PBMC; actives raise or lower the signal. Put shortly:
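Read-out is ELISA of TNFa in primary human endothelial cell–PBMC co-cultures at 24 h after compound. Activity in either direction was fitted against DMSO.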

Read-out in assay [12]: Vascular cell adhesion molecule 1 (VCAM1), VCAM1 (gene 7412)
Nature of the assay: BSK_LPS_VCAM1: BioMAP Diversity Plus: LPS Assay for Vascular cell adhesion molecule 1 (VCAM1) Biomarker Activity (AID 2283086). The following applies: primary human HUVEC with PBMC; actives raise or lower the signal. Put shortly: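 HUVEC + PBMC co-culture, LPS system; compound 24 h; VCAM-1 by ELISA; bidirectional fit vs DMSO control; parallel SRB (0.1%, TCA-fixed, 560 nm) for cytotoxicity.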

Read-out in assay [13]: CD38, CD38 (gene 952)
As to the kind of experiment: BSK_SAg_CD38: BioMAP Diversity Plus: SAg Assay for CD38 Biomarker Activity (AID 2283087). Conditions: primary human HUVEC with PBMC; actives raise or lower the signal. Put shortly:
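Human HUVEC plus PBMC co-culture stimulated with superantigen; CD38 measured by ELISA 24 h after chemical dosing. Fluorescence read-out, bidirectional fit against DMSO; cytotoxicity tracked in parallel by SRB and Alamar Blue.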

Read-out in assay [14]: CD40, CD40 (gene 958)
As to the kind of experiment: BSK_SAg_CD40: BioMAP Diversity Plus: SAg Assay for CD40 Biomarker Activity (AID 2283088). Conditions: primary human HUVEC with PBMC; actives raise or lower the signal. In outline:
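CD40 is measured by fluorescence ELISA in an endothelial/PBMC primary human co-culture at 24 h post-dose. Fitting is bidirectional, DMSO baseline. Parallel SRB staining (560 nm) flags cytotoxicity.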

Read-out in assay [15]: CD69, CD69 (gene 969)
As to the kind of experiment: BSK_SAg_CD69: BioMAP Diversity Plus: SAg Assay for CD69 Biomarker Activity (AID 2283089).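 On AC50: cell surface CD69 protein quantified by ELISA with fluorescence detection.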 Conditions: primary human HUVEC with PBMC; actives raise or lower the signal. Put shortly:
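ELISA, fluorescence read-out: CD69 on human umbilical vein endothelial cell + PBMC co-culture, 24 h post-dosing. Gain or loss of signal fitted bidirectionally against DMSO baseline.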

Read-out in assay [16]: E-selectin (Homo sapiens) (UniProt P16581)
Nature of the assay: BSK_LPS_Eselectin: BioMAP Diversity Plus: LPS Assay for Eselectin Biomarker Activity (AID 2283077). The following applies: primary human HUVEC with PBMC; actives raise or lower the signal. In outline: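 E-selectin ELISA on LPS-stimulated endothelial cell/PBMC co-cultures, read 24 h post-treatment; gains and losses fitted against DMSO. Parallel SRB staining (0.1% SRB after 10% TCA fixation, 560 nm) flags overt cytotoxicity.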

Sequence of Tumor necrosis factor (Homo sapiens) (P01375 whole entry, looked up): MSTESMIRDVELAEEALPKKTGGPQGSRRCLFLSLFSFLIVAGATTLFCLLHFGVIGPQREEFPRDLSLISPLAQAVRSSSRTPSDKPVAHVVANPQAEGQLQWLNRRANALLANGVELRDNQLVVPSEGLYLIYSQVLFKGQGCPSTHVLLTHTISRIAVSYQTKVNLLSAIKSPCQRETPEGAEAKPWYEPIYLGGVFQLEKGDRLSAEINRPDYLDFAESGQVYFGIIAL
Sequence of E-selectin (Homo sapiens) (P16581 whole entry, looked up): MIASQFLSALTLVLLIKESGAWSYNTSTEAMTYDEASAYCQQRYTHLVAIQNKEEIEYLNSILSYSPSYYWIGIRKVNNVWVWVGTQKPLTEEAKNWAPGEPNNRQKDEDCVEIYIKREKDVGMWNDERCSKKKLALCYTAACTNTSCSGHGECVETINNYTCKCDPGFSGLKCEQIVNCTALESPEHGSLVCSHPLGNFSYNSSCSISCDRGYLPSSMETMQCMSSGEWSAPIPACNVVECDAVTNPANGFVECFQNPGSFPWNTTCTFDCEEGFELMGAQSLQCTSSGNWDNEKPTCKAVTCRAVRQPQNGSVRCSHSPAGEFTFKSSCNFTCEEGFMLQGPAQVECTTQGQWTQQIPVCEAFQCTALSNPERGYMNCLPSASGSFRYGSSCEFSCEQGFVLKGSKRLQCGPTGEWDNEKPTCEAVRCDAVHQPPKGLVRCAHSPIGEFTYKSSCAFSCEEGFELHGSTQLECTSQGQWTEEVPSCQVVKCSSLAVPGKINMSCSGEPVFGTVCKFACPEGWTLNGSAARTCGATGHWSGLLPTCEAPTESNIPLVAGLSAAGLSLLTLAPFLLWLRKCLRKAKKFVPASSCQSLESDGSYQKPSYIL

As for `CCCCCCOC(=O)CCCCC(=O)OCCCCCC`, the outcome in assay [1], in [2], in [3], in [4], in assay [5] and in assay [6] was inactive. Further, the outcome in assay [7], in [8], in [9], in [10], in [11] and in [12] was inactive. Further, the outcome in assay [13], in assay [14] and in [15] was inactive.

The AC50 is the concentration at which the activity in the assay is half-maximal. Take `c1ccc(Nc2cccc3ccccc23)cc1`: the AC50 is 29.8 µM (active) and 28.6 µM (active) in [1]; 34.5 µM (active) and 33.3 µM (active) in assay [2]; 28.8 µM (active) and 26.7 µM (active) in assay [3]; 31.3 µM (active) and 31.7 µM (active) in assay [4]; 22.9 µM (active) and 30.7 µM (active) in assay [5]; 24.5 µM (active) and 20 µM (active) in assay [6]. Besides, the AC50 in [7] is 31.5 µM (active) and 32.4 µM (active); in assay [8], 2.88 µM (active) and 2.19 µM (active); in assay [9], 31.2 µM (active) and 16.1 µM (active); in assay [11], 31.6 µM (active) and 29.9 µM (active); in assay [12], 32.5 µM (active) and 28.1 µM (active); in assay [13], 30.4 µM (active) and 31.1 µM (active). For the same compound, the AC50 in assay [14] is 28.9 µM (active) and 26.5 µM (active); in [15], 30.4 µM (active) and 33.2 µM (active). Besides, the result in [10] was inactive.

Consider `CC(Cl)COP(=O)(OCC(C)Cl)OCC(C)Cl` (stereo unspecified), for which the outcome in [1], in assay [2], in [3], in [4], in assay [5] and in assay [16] was inactive. For the same compound, the result in [6], in [7], in [8], in assay [9], in [10] and in assay [12] was inactive. The outcome in assay [13], in assay [14] and in assay [15] was inactive. For the same compound, the AC50 in assay [11] was 1.31 µM (active).

On to `COc1ccc(C(=O)/C(Br)=C\C(=O)O)cc1`, for which the half-maximal activity concentration (AC50) in assay [1] was 20 µM (active) and 24.8 µM (active); in assay [2], 20 µM (active); in assay [3], 33 µM (active) and 35 µM (active); in assay [4], 25.6 µM (active) and 23.3 µM (active); in assay [5], 10.2 µM (active) and 16 µM (active); in assay [6] it was 20 µM (active). The AC50 in assay [7] was 27.9 µM (active) and 31 µM (active); in [8], 7.75 µM (active) and 6.87 µM (active); in assay [9], 12.8 µM (active) and 20 µM (active); in [10] it was 20 µM (active) and 14.1 µM (active); in assay [11], 14.3 µM (active) and 28.4 µM (active); in [12] it was 20 µM (active). The AC50 is 22.3 µM (active) and 20 µM (active) in assay [13]; 20 µM (active) and 23.6 µM (active) in [14]; 15.6 µM (active) and 15.7 µM (active) in assay [15].
